Results taken from PubChem BioAssay AID488837 (National Center for Advancing Translational Sciences (NCATS), 2010).
The campaign covered roughly 330,000 compounds. About 20 (0.006%) were called active. Another 1% or so got no clear call; they are omitted. Calls come from the whole dose curve; as a rule, active = well fitted inhibition curve with a large enough effect; inconclusive = small, poorly fitted or top-dose-only effect, or effect the other way; inactive = flat fitted curve, though single readings scatter. The full list was thinned out, with actives kept by preference.

The compounds below were run against Protein phosphatase EYA2 (Homo sapiens) (UniProt O00167) (assay: qHTS Assay for Inhibitors of the Phosphatase Activity of Eya2). Conditions: recombinant Eya2, OMFP fluorescence dephosphorylation (OMFP is methylfluorescein phosphate); series mostly up to 76.9 µM; activity, negative = inhibition: at the top concentration.
From the text: The Eya family of proteins are essential co-activators of the Six1 transcription factor. Six1 is a developmental gene that is abnormally re-expressed in a large percentage of breast cancers. This over-expression plays a causal role in the initiation and metastatic development of breast cancers. The Eya family of proteins was also found to contain a unique HAD phosphatase domain with protein tyrosine phosphatase activity which can potentially play a role in Six1-mediated breast tumorigenesis. […] We have developed and optimized a 1536 well fluorescence-based HTS assay targeting the phosphatase activity of Eya2. Inhibitors found against Eya2 could serve as potential therapeutic tools to inhibit Six1-mediated breast tumorigenesis and to increase the efficiency of radiation and certain chemo therapy. These inhibitors could also be used as chemical probes to study the function of Eya2's phosphatase activity and its role in Six1-mediated breast tumorigenesis.
The Eya2 enzyme was kindly provided by the laboratory of Dr. Rui Zhao. The 3-O-methyl-fluorescein phosphate (OMFP) substrate and all buffer reagents were purchased from Sigma Aldrich. qHTS Assay Setup: 1. Buffer- 50 mM HEPES pH 7.5, 50 mM NaCl, 5 uM MgCl2, 0.05% BSA, 1 mM DTT. 2. OMFP Stock- 10 mM solution prepared in 100% DMSO and stored in single use aliquots at -20C. Assay Procedure- 1. Dispense 1.5 ul per well of Eya2 at 0.2 uM in black medium binding 1536 well Greiner plate 2. Transfer 23 nl of compound and control compound (EGTA) to plate 3. Incubate at ambient for 10 minutes 4. Dispense 1.5 ul per well of OMFP at 50 uM 5. Incubate at ambient for 10 minutes 6. Read on ViewLux using Excitation = 485 nm, Emission = 525 nm
% is set by controls: 0 for no effect and ±100 for the full control effect.

Chain of Protein phosphatase EYA2 (Homo sapiens) (O00167 whole entry, looked up, the tested form may be a part): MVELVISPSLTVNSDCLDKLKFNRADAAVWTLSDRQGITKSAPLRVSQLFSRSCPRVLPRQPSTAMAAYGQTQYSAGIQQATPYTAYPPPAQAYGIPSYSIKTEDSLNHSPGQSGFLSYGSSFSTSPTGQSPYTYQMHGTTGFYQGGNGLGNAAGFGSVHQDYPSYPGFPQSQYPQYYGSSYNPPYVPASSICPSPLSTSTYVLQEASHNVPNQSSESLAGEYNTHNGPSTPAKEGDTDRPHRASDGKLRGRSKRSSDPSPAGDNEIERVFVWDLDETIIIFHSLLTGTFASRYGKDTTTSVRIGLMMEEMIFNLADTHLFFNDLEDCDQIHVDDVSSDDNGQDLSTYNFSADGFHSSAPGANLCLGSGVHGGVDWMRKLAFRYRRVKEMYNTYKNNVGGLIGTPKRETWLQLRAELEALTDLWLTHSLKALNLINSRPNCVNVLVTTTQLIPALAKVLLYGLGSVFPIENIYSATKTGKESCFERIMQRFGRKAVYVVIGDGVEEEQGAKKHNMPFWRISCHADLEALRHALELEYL

activity, negative = inhibition, inactive:
O=C(C[C@H]1C/C=C\C[C@@H](NC(=O)OCC2c3ccccc3-c3ccccc32)C(=O)O[C@@H](c2ccccc2)CNC1=O)N[C@H](CO)Cc1ccccc1 -18.4%, COc1ccc(C(=O)CCc2ccccc2O)c(OC)c1 -1.09%, CC(C)=CCN1CCN(Cc2ccc(Oc3ncccn3)cc2)CC1CCO (configuration not stated) 1.39%, COc1cccc2cc(-c3cc(=O)oc4cc(C)c(O)cc34)oc12 12.5%, COc1ccc(COC(=O)c2ccc(Cl)c(S(=O)(=O)N3CCOCC3)c2)cc1F -8.01%, Cc1ccc(O)c(-c2cc(C(=O)Nc3c(C)n(C)n(-c4ccccc4)c3=O)[nH]n2)c1 -3.31%, CCc1cc(C(=O)OC)c(NC(=O)CC2Sc3ccc(C(F)(F)F)cc3NC2=O)s1 (configuration not stated) 17.3%, CN(CC(=O)Nc1c(Cl)cccc1Cl)C(=O)CC1OC(=O)c2ccccc21 (configuration not stated) 3.23%, COc1ccc(C(C(=O)NC2CCCC2)N(CCCO)C(=O)Cn2nnc(-c3ccc(C)o3)n2)cc1 (configuration not stated) -6.59%, Cc1ccc(CNC(=O)CCS(=O)(=O)c2ccc3c(c2)CC(C)N3C(=O)C2CC2)o1 (configuration not stated) 1.79%, COC(=O)[C@H](Cc1ccccc1)NC(=O)[C@@H]1C[C@H]1[C@@H](NC(=O)OCc1ccccc1)c1ccccc1 -3.24%, CC(C)c1nnc(NC(=O)C2CC(=O)N(CCc3ccc(F)cc3)C2)s1 (configuration not stated) 1.05%, O=C(CN(C(=O)c1csnn1)c1cccc(F)c1)NCc1ccc(F)cc1 -3.74%, COc1ccc(S(=O)(=O)N2CCCC(C(=O)NCCCn3ccnc3)C2)cc1OC (configuration not stated) 10%, CCC1(C)CC(=O)NC1=O (configuration not stated) 3.35%, O=C(NCc1ccco1)C1CCCN1S(=O)(=O)c1ccccc1C(F)(F)F (configuration not stated) 5.37%, CCN(CC(=O)NC1CCS(=O)(=O)C1)S(=O)(=O)c1ccccc1 (configuration not stated) -0.424%, Cc1ccc(S(=O)(=O)N(C)C)cc1NC(=O)c1ccccc1Br 16.7%, CCOc1ccc(C(=O)CCC(=O)Nc2ccncc2)cc1 16.6%, Cc1ccc2nc(NC(=O)CSc3nc(=O)n(CCCN(C)C)c4c3CCC4)sc2c1 3.73%, CCCCc1ccc(NC(=S)N2CCCC(CO)C2)cc1 (configuration not stated) 3.85%, O=C(O)c1cc(S(=O)(=O)Nc2ccc3cn[nH]c3c2)ccc1Br -15.2%, COc1ccc(C(=O)N(CCN2CCOCC2)CC(=O)NC2CCCC2)cc1OC 12.7%, CN(Cc1nc2ccc(F)cc2[nH]1)Cc1nc(CC2CC2)no1 0.753%, CN(C)S(=O)(=O)c1ccc(C(=O)NCCN=C2NS(=O)(=O)c3ccccc32)cc1 -23.4%, CN(c1ccc(OCC(=O)OCC(=O)Nc2cccc([N+](=O)[O-])c2)cc1)S(=O)(=O)c1ccc(F)cc1 -16%, CCN(CC)Cc1c(C(=O)N/N=C/c2cccc(OCc3ccc(F)cc3)c2)nnn1-c1nonc1N -9.2%, CC1CC(C)CN(CCCNC(=O)Cn2ncc3c([nH]c4ccccc43)c2=O)C1 (configuration not stated) 9.07%, CCOC(=O)c1ccc2c(c1)nc(SCC(=O)NC(C)C)n2CC -9.46%, CCOc1ncccc1C(=O)NNC(=O)c1cccc(S(=O)(=O)Nc2ccccc2OC)c1 16.1%, CC1=CCC2C(=O)N(c3cccc(C(=O)NC(C)c4ccccc4)c3)C(=O)C2C1 (configuration not stated) 5.67%, Nc1ccc(Nc2cc(O)c3ncccc3c2)cc1 -10.3%, CC(=O)NCCC(=O)Nc1cc(S(=O)(=O)N2CCCCC2)ccc1Oc1cccc(C)c1 -5.51%, Cc1cc(C)nc(SC2CCCCC2NS(=O)(=O)c2ccc(Cl)cc2)n1 (configuration not stated) -8.85%, CC(C)C(NC(=O)c1c(F)cccc1F)C(=O)NNC(=O)c1ccccc1 (configuration not stated) -29.1%, O=C(O)c1cscn1 17.9%, O=C(CCC(=O)OCc1cccc(C(=O)Oc2ccccc2)c1)Nc1cccc2ccccc12 -8.93%, NC(=O)Cn1nc([N+](=O)[O-])nc1Oc1ccc(Br)cc1 -14.5%, Cc1ccc(S(=O)(=O)N(CC(=O)N/N=C/c2ccc(F)cc2)c2cccc3cccnc23)cc1 12.1%, Cc1csc(=O)n1CC(=O)OCC(=O)N(CC(C)C)c1c(N)n(Cc2ccccc2)c(=O)[nH]c1=O -0.534%, CCOc1cc(/C=N/Nc2cc(C)nc3ccc(C)cc23)ccc1O -6.47%, COc1ccc(N2CCN(C(=O)CN3C(=O)COc4ccccc43)CC2)cc1 -0.881%, CCOc1ccc(Br)cc1S(=O)(=O)Nc1ccc(S(=O)(=O)Nc2cc(C)on2)cc1 -19.4%, COc1ccc(S(=O)(=O)N2CCN(C(=O)N(C)C)C2C)cc1 (configuration not stated) -3.3%, CCCCOC(=O)Nc1nccs1 1.29%, COc1ccc(-c2nc(CS(=O)(=O)CC(=O)NCc3cccc(Br)c3)c(C)o2)cc1 17.1%, O=C1COc2ccc(C(=O)COC(=O)C3CC(O)CN3S(=O)(=O)c3ccc(Cl)cc3)cc2N1 (configuration not stated) 5.76%, O=C(NCc1ccccc1Cl)C(=O)NCC1CCCN1S(=O)(=O)c1cccs1 (configuration not stated) 1.47%, NS(=O)(=O)c1ccc(CCNS(=O)(=O)c2cccc3cccnc23)cc1 8.75%, COc1ccc(NC(=O)C/C(C)=N/NC(=O)c2cnccn2)cc1Cl 3.03%, CCn1cc(CN2CCC(n3nccc3NC(=O)CCCc3ccccc3)CC2)c(C)n1 4.01%, O=C(Nc1cc(S(=O)(=O)N2CCOCC2)ccc1OCC(F)(F)F)c1ccc(N2CCCC2=O)cc1 -23.5%, CC1(C)CC(O)C(CCC(O)c2ccccc2)C(C)(C)N1 (configuration not stated) 5.53%, CCN(CC)C(=O)Oc1ccc(Br)cc1C(=O)Nc1ccc(F)c(Cl)c1 6.75%, CCNc1nc(Oc2ccc(C(=O)OC)cc2)nc(N2CCOCC2)n1 11%, O=C(CN1CCN(S(=O)(=O)c2ccc3ccccc3c2)CC1)NC(=O)NC1CCCCC1 -19.3%, O=C(NC(Cc1c[nH]c2ccccc12)C(=O)O)/C(=C/c1ccco1)NC(=O)c1ccccc1 (configuration not stated) 12.3%, CCCc1nc(SCC(=O)Nc2ccccc2OC)c2c(=O)n(C)c(=O)n(C)c2n1 12.4%, Cc1ccc(NS(=O)(=O)c2ccc3c(c2)NC(=O)CO3)cc1 8.25%, C[C@@H](CN1CCC[C@H]1CN1C(N)=NC[C@@H]1Cc1ccccc1)N1C[C@@H](Cc2ccccc2)N(CCCC2CCCC2)C1=N -6.56%, CC(C)CN(C(=O)CN1CCN(S(=O)(=O)c2ccccc2)CC1)c1c(N)n(CC(C)C)c(=O)[nH]c1=O 2.96%, COc1ccc(C2OC(=O)CC2C(=O)NC(C)C)cc1 (configuration not stated) -10.7%
